From PMC11006913 come the findings set out here.

Assay in all cases: PBM; 200 nM protein, PBS
Common to all, as to details: dsDNA, one strand shown

For assay [1], the target named is NKX2-5 (Homo sapiens, UniProt P52952 125-210, R139K).
Assay [2] addresses T1, NKX2-4 (Homo sapiens, UniProt Q9H2Z4 175-261, P217L).
T1 sequence: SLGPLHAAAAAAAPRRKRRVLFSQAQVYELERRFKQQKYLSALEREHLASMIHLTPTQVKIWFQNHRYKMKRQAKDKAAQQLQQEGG

The target of assay [3] is T2, NKX2-4 (Homo sapiens, UniProt Q9H2Z4 175-261, T231S).
T2 sequence: T1 sequence with L43P, T57S

In assay [4] the target is T3, NKX2-4 (Homo sapiens, UniProt Q9H2Z4 175-261).
T3 sequence: T1 sequence with L43P

The target in assay [5] is T4, NKX2-6 (Homo sapiens, UniProt A6NCS4 118-204, R150C).
T4 sequence: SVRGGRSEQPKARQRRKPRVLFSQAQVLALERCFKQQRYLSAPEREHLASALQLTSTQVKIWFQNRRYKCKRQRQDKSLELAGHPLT

Assay [6] deals with T5, NKX2-6 (Homo sapiens, UniProt A6NCS4 118-204).
T5 sequence: T4 sequence with C33R

The target of assay [7] is T6, NKX2-4 (Homo sapiens, UniProt Q9H2Z4 175-261, R246Q).
T6 sequence: T1 sequence with L43P, R72Q

Assay [8] deals with T7, NKX2-6 (Homo sapiens, UniProt A6NCS4 118-204, F151L).
T7 sequence: T4 sequence with C33R, F34L

Assay [9] has as its target NKX3-2 (Homo sapiens, UniProt P78367 192-278, P234S).
In assay [10] the target is NKX2-5 (Homo sapiens, UniProt P52952 125-210).
The target of assay [11] is NKX3-2 (Homo sapiens, UniProt P78367 192-278).

Numbering of substitutions follows the chain as printed.

Sequence of NKX2-5 (Homo sapiens, UniProt P52952 125-210) (P52952 125-210): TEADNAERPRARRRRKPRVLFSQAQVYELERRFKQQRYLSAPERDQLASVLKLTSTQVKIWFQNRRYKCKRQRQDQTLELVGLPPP
Sequence of NKX3-2 (Homo sapiens, UniProt P78367 192-278) (P78367 192-278): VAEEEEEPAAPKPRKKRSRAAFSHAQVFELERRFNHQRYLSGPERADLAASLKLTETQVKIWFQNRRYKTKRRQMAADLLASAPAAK
Sequence of NKX2-5 (Homo sapiens, UniProt P52952 125-210, R139K) (P52952 125-210 R139K): as the sequence (P52952 125-210) above, with R15K counted along it
Sequence of NKX3-2 (Homo sapiens, UniProt P78367 192-278, P234S) (P78367 192-278 P234S): as the sequence (P78367 192-278) above, with P43S counted along it

Take AACACTTA: the binding signal in the assay with NKX2-5 [1] is 12.7 upbm affinity estimate (log intensity, higher = more binding, comparable within an allelic series); with NKX2-4 [2] it was 12.5 upbm affinity estimate (log intensity, higher = more binding, comparable within an allelic series); in the assay with NKX2-4 [3], 12.8 upbm affinity estimate (log intensity, higher = more binding, comparable within an allelic series); with NKX2-4 [4], 12.4 upbm affinity estimate (log intensity, higher = more binding, comparable within an allelic series); with NKX2-6 [5], 11.8 upbm affinity estimate (log intensity, higher = more binding, comparable within an allelic series); with NKX2-6 [6] it was 13.6 upbm affinity estimate (log intensity, higher = more binding, comparable within an allelic series). Also, the binding signal with NKX2-4 [7] is 12.9 upbm affinity estimate (log intensity, higher = more binding, comparable within an allelic series); with NKX2-6 [8] it was 11.3 upbm affinity estimate (log intensity, higher = more binding, comparable within an allelic series); with NKX3-2 [9], 12.7 upbm affinity estimate (log intensity, higher = more binding, comparable within an allelic series); with NKX2-5 [10], 12.6 upbm affinity estimate (log intensity, higher = more binding, comparable within an allelic series); in the assay with NKX3-2 [11], 12.7 upbm affinity estimate (log intensity, higher = more binding, comparable within an allelic series).

For CACTTATC, the binding signal was 12.8 upbm affinity estimate (log intensity, higher = more binding, comparable within an allelic series) with NKX2-5 [1]; 12.7 upbm affinity estimate (log intensity, higher = more binding, comparable within an allelic series) with NKX2-4 [2]; 13 upbm affinity estimate (log intensity, higher = more binding, comparable within an allelic series) with NKX2-4 [3]; 12.5 upbm affinity estimate (log intensity, higher = more binding, comparable within an allelic series) with NKX2-4 [4]; 12.1 upbm affinity estimate (log intensity, higher = more binding, comparable within an allelic series) with NKX2-6 [5]; 13.8 upbm affinity estimate (log intensity, higher = more binding, comparable within an allelic series) with NKX2-6 [6]. Further, the binding signal with NKX2-4 [7] is 13.2 upbm affinity estimate (log intensity, higher = more binding, comparable within an allelic series); in the assay with NKX2-6 [8], 11.2 upbm affinity estimate (log intensity, higher = more binding, comparable within an allelic series); with NKX3-2 [9], 12.7 upbm affinity estimate (log intensity, higher = more binding, comparable within an allelic series); in the assay with NKX2-5 [10], 12.8 upbm affinity estimate (log intensity, higher = more binding, comparable within an allelic series); with NKX3-2 [11], 12.8 upbm affinity estimate (log intensity, higher = more binding, comparable within an allelic series).

With ACAAGTGG, the binding signal is 12.9 upbm affinity estimate (log intensity, higher = more binding, comparable within an allelic series) with NKX2-5 [1]; 12.6 upbm affinity estimate (log intensity, higher = more binding, comparable within an allelic series) with NKX2-4 [2]; 13.1 upbm affinity estimate (log intensity, higher = more binding, comparable within an allelic series) in the assay with NKX2-4 [3]; 12.5 upbm affinity estimate (log intensity, higher = more binding, comparable within an allelic series) with NKX2-4 [4]; 12 upbm affinity estimate (log intensity, higher = more binding, comparable within an allelic series) in the assay with NKX2-6 [5]; 13.7 upbm affinity estimate (log intensity, higher = more binding, comparable within an allelic series) with NKX2-6 [6]. Also, the binding signal with NKX2-4 [7] was 13.2 upbm affinity estimate (log intensity, higher = more binding, comparable within an allelic series); with NKX2-6 [8], 10.8 upbm affinity estimate (log intensity, higher = more binding, comparable within an allelic series); with NKX3-2 [9] it was 12.6 upbm affinity estimate (log intensity, higher = more binding, comparable within an allelic series); in the assay with NKX2-5 [10] it was 12.8 upbm affinity estimate (log intensity, higher = more binding, comparable within an allelic series); in the assay with NKX3-2 [11], 12.7 upbm affinity estimate (log intensity, higher = more binding, comparable within an allelic series).

For the sequence CACTTGAC, the binding signal is 12.9 upbm affinity estimate (log intensity, higher = more binding, comparable within an allelic series) with NKX2-5 [1]; 12.7 upbm affinity estimate (log intensity, higher = more binding, comparable within an allelic series) with NKX2-4 [2]; 13.1 upbm affinity estimate (log intensity, higher = more binding, comparable within an allelic series) with NKX2-4 [3]; 12.6 upbm affinity estimate (log intensity, higher = more binding, comparable within an allelic series) with NKX2-4 [4]; 11.9 upbm affinity estimate (log intensity, higher = more binding, comparable within an allelic series) with NKX2-6 [5]; 13.7 upbm affinity estimate (log intensity, higher = more binding, comparable within an allelic series) in the assay with NKX2-6 [6]. Moreover, the binding signal with NKX2-4 [7] was 13.3 upbm affinity estimate (log intensity, higher = more binding, comparable within an allelic series); with NKX2-6 [8], 11.2 upbm affinity estimate (log intensity, higher = more binding, comparable within an allelic series); with NKX3-2 [9], 12.1 upbm affinity estimate (log intensity, higher = more binding, comparable within an allelic series); with NKX2-5 [10], 12.9 upbm affinity estimate (log intensity, higher = more binding, comparable within an allelic series); with NKX3-2 [11], 12.2 upbm affinity estimate (log intensity, higher = more binding, comparable within an allelic series).

With AACCACTT, the binding signal with NKX2-5 [1] is 12.9 upbm affinity estimate (log intensity, higher = more binding, comparable within an allelic series); in the assay with NKX2-4 [2], 12.7 upbm affinity estimate (log intensity, higher = more binding, comparable within an allelic series); with NKX2-4 [3], 13.1 upbm affinity estimate (log intensity, higher = more binding, comparable within an allelic series); with NKX2-4 [4], 12.6 upbm affinity estimate (log intensity, higher = more binding, comparable within an allelic series); with NKX2-6 [5], 12 upbm affinity estimate (log intensity, higher = more binding, comparable within an allelic series); with NKX2-6 [6], 13.7 upbm affinity estimate (log intensity, higher = more binding, comparable within an allelic series). Moreover, the binding signal was 13.2 upbm affinity estimate (log intensity, higher = more binding, comparable within an allelic series) in the assay with NKX2-4 [7]; 10.9 upbm affinity estimate (log intensity, higher = more binding, comparable within an allelic series) in the assay with NKX2-6 [8]; 12.9 upbm affinity estimate (log intensity, higher = more binding, comparable within an allelic series) in the assay with NKX3-2 [9]; 12.8 upbm affinity estimate (log intensity, higher = more binding, comparable within an allelic series) with NKX2-5 [10]; 12.9 upbm affinity estimate (log intensity, higher = more binding, comparable within an allelic series) with NKX3-2 [11].

With CCACTTAG, the binding signal is 13.1 upbm affinity estimate (log intensity, higher = more binding, comparable within an allelic series) with NKX2-5 [1]; 12.7 upbm affinity estimate (log intensity, higher = more binding, comparable within an allelic series) with NKX2-4 [2]; 13 upbm affinity estimate (log intensity, higher = more binding, comparable within an allelic series) in the assay with NKX2-4 [3]; 12.6 upbm affinity estimate (log intensity, higher = more binding, comparable within an allelic series) in the assay with NKX2-4 [4]; 12.2 upbm affinity estimate (log intensity, higher = more binding, comparable within an allelic series) with NKX2-6 [5]; 14 upbm affinity estimate (log intensity, higher = more binding, comparable within an allelic series) with NKX2-6 [6]. Moreover, the binding signal with NKX2-4 [7] is 13.1 upbm affinity estimate (log intensity, higher = more binding, comparable within an allelic series); with NKX2-6 [8], 11.1 upbm affinity estimate (log intensity, higher = more binding, comparable within an allelic series); with NKX3-2 [9], 13.4 upbm affinity estimate (log intensity, higher = more binding, comparable within an allelic series); in the assay with NKX2-5 [10], 13.1 upbm affinity estimate (log intensity, higher = more binding, comparable within an allelic series); with NKX3-2 [11], 13.5 upbm affinity estimate (log intensity, higher = more binding, comparable within an allelic series).
